The text below walks through data of the OligoGym collection.
Note: reference of the scale not given here.

For one assay, the target named is DCPS. The experiment in a line: pooled miR-30 sensor sort-seq; sequence = guide strand. Conditions: shRNA.
ATTCCTGTAGTCATCTCCCGTC: the sensor-assay potency score (higher = more potent) is -0.108. Same read-out and setting: the figure for TTATACACCCACTGGATGCTGA is -0.178. Sequence TTGTCTTGGAGGGAACAAGTGA yielded a sensor-assay potency score (higher = more potent) of -0.588. The sequence TACCATTTCCAACTCCTGCCTC came in with a sensor-assay potency score (higher = more potent) of -0.586.

As to TTCAATACTAGGAATAAGCCGG, the sensor-assay potency score (higher = more potent) was -0.221.

On to TAGTCATCTCCCGTCTCTCGGA, for which the sensor-assay potency score (higher = more potent) is -0.952. For the sequence TTCTGCAGTCTGAAGCCGGAGA, the sensor-assay potency score (higher = more potent) is -0.8. With TAGGAAAATGATTTTGTCCCGC, the sensor-assay potency score (higher = more potent) was -0.432. With TTCTGCAGGTGTTTCTCTGTGG, the sensor-assay potency score (higher = more potent) is 0.117. TTACATCATTCAGTTGTCTTGG came in with a sensor-assay potency score (higher = more potent) of 0.191. On to TTTTAGAAAATTCACTTGGAGA, for which the sensor-assay potency score (higher = more potent) was -0.97.

The target of another assay is DCST1. The description is as above. Conditions: shRNA.
In turn, TAGGTCATTGTAGAGGAACAGG had a sensor-assay potency score (higher = more potent) of -1.31.

Regarding TATCCCAGGACAAAGAGCCTGC, the sensor-assay potency score (higher = more potent) is -0.178. TTGATCTGCAGCTCCACGGTGC had a sensor-assay potency score (higher = more potent) of -0.609.

Take TTCTTCGTAGATGTTCATGGGG: the sensor-assay potency score (higher = more potent) turned out to be 0.19. Regarding TCTTCGTAGATGTTCATGGGGT, the sensor-assay potency score (higher = more potent) is -0.405. TTGGGTACTAGTAGGAGGCTGG: the sensor-assay potency score (higher = more potent) worked out at 0.466.

Turning to TTGTAGAGGAACAGGATCCGCT, the sensor-assay potency score (higher = more potent) is -0.486. TAACAGGCAGAGACACACTAAC gave a sensor-assay potency score (higher = more potent) of -1.38. On the same count and under the same terms, the value for TACAAGAACATAATCTTCTGTT was 0.614; that for ATCGGTACTGCAGCTCTCCAGT was -0.753; that for TTCTTTGCCCTCTTGTGCCATT was -1.23. In turn, TTTGCTACTCAGCAGGTCCTTG yielded a sensor-assay potency score (higher = more potent) of -0.773.

The target of a further assay is DCTN6. The description is as above. Conditions: shRNA.
For the sequence TAATTCTTGCTTTAGGGTGGAT, the sensor-assay potency score (higher = more potent) was -0.47. Turning to TTTCTACACATACAACTGCTCC, the sensor-assay potency score (higher = more potent) is -0.672. For TAGATCACCGTATTCTCAGGGA, the sensor-assay potency score (higher = more potent) was found to be 0.157.

TTAAGAGTACATAAACACTGTG: the sensor-assay potency score (higher = more potent) is -0.096.

As to TTTCATAGTCTTCTTTAGGTGG, the sensor-assay potency score (higher = more potent) was -0.245. As to TTAGGGTGGATCACTGTCCGAG, the sensor-assay potency score (higher = more potent) was -0.692.

Sequence TTTAGGTTGCAACAAGCCCCAA came in with a sensor-assay potency score (higher = more potent) of -1.26. Take TTTCATCAAGAAATCCAGCTGT: the sensor-assay potency score (higher = more potent) was determined as 0.825. Consider TAGGTTTTGGTTCTGGATCTTC, for which the sensor-assay potency score (higher = more potent) was -0.00342.

Consider TTTCACTTTCTACACATACAAC, for which the sensor-assay potency score (higher = more potent) is -1.58.

For TAAGAGTACATAAACACTGTGG, the sensor-assay potency score (higher = more potent) was -0.0797.

In the next assay the target is DCX. The description is as above. The note with it: shRNA.
As to TTTATTTCCATAGCAAACTGGA, the sensor-assay potency score (higher = more potent) was -0.272. Still for that read-out and setting: the value for TTTCATTTAAATCAACTCCGAT was -0.0704. In the case of TTTCTGGCTATAACTATTCTAA, the sensor-assay potency score (higher = more potent) was -0.801.

Take TTCATTTAAATCAACTCCGATT: the sensor-assay potency score (higher = more potent) is -0.375. Same read-out and setting: the value for TAGAGTTTTTTGACAACCCCGG was -0.351; that for ATTCTTGGTGTACTCCACCTTT was -0.629.
